The target of the first assay is RUNX1 (UniProt Q01196). The assay is described as follows: RUNX1 binding intensity (PBM fluorescence), RUNX1 alone (arbitrary fluorescence units); higher = stronger binding. To be noted: RUNX1 concentration 2 nM; ETS1 concentration 0 nM. How it is done:
(§1)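 Cooperative gcPBM on 36-bp genomic probes with neighbouring ETS1 and RUNX1 sites. Recombinant human RUNX1 (2 nM) was incubated alone or with ETS1 (25 nM) and detected with anti-RUNX1 antibody plus Alexa488 secondary. Values are medians over 4 replicate spots; the RUNX1+ETS1 data were normalised to the RUNX1-only data. The probes sit in constant array flanks that are not printed.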
The sequence ACCTGTGTTCTGGCAGGATGTGGTTGACCTCAGCAG showed an RUNX1 binding intensity of 755.
Still for that read-out and setting: with CGATGCTTCCGGCCTCCTATTGGGTGGTTTCTTGGC the figure was 789; with AATGGGCTTGGTTTCCTGTGGGTTTGTAGCTTTGTA, 899.
On the same count and under the same terms, with AGCACCCGGAAGTCGGAGCTGCGCACGCACCGCGGG the figure was 751; with CCGCTGACATCCGCTTGGCCTGCGGCTTCTTTCTGT, 1080; with AGGCCTCGCTTCCTCTCCTGACCACACCCTGCAGCT, 1160.
Still for that read-out and setting: with AAACTCCCCCACTTCCGCCCACAGCCCTCTGGGCTT the figure was 984; with GACTCCCTCAGCGGATGCGGGTGCTGCTGCTGCTGC, 743.
TCTTGAGGGTCAGGATGTGGTGAGGCCAGAGAAGGC had an RUNX1 binding intensity of 808.
Sequence CTCACTTCCCCGGCAGCTCCCTCGCCCCGACCGCAG came in with an RUNX1 binding intensity of 1910.
Still for that read-out and setting: the same measure for TGGCTGCCACTGAGAGGATGTGGTGACAGAGGTGGG: 693; for CCGCGCACCCGGAACTACCTCCCGACCCGCATCCCC: 1290; for TCAGAACCAGGAAACTGAAGGCGGTTACTCCACATA: 742.
As for ATCATCTAGGAGACAGGATGTGGTTAGGGTGTTAAA, the RUNX1 binding intensity was found to be 1070.
The same measure, in the same setting: the same measure for TTTTTAAGGTCAGGATGTGGGCACATCTAAGGGGCA: 816.
GCACTTCCGGAGCCGGGCGTCTACAGACCGCGGCCA registered an RUNX1 binding intensity of 804.
Still for that read-out and setting: with GCCCCAGCCCCCGGATGTGGTGACAGAATCGATACT the figure was 811; with GGCCGTTCTTCCGCCTGCAGGGTGGTCAGCGGAGGT, 712.

The target in another assay is T1, ETS1 (UniProt P14921).
T1 sequence: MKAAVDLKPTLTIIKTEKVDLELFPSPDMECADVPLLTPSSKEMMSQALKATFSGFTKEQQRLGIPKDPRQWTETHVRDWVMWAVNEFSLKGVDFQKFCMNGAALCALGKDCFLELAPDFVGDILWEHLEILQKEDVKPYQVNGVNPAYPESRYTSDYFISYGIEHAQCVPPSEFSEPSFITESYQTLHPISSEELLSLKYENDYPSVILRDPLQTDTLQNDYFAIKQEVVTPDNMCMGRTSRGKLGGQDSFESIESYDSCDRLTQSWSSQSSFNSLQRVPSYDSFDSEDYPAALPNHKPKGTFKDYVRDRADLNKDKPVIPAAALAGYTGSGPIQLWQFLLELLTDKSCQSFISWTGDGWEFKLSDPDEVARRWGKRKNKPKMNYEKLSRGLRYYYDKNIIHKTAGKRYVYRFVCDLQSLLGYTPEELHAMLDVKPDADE
The assay is described as follows: ETS1 binding intensity (PBM fluorescence) in presence of RUNX1, normalised to ETS1-only experiment (arbitrary fluorescence units); higher = stronger binding. To be noted: ETS1 concentration 1 nM; RUNX1 concentration 25 nM.
Turning to CCCCCACATCCTGTTTGGTTTGTGGGACACCTCAAC, the ETS1 binding intensity was 2550.
The same measure, in the same setting: the same measure for TGCGCCGCGGAACCCGGAAGTGGTCACGGAGCTCGG: 23400; for CCACCCACTTCCTGCCCTAGCTAGTGTGGTATTTTT: 1640.
On the same count and under the same terms, with GCCTGCACCCTAGTTCCGGTGTGGGTGGAGGGGCCG the figure was 999.
Same read-out and setting: the same measure for ACTTACAAAGGAAGTGACAGAACCACAGAAAAGACC: 2660.
Consider GGAGGGGCTGGCCGGAAGTGAACCGCAGAGCACGCT, for which the ETS1 binding intensity amounted to 33500.
The same measure, in the same setting: with GAAGTGAGGTCAGGATGTGGTGGGTGACCCCTGAAA the figure was 1340.
Same read-out and setting: with CCAGAGGGCGGAAGTGGGAGCTGCGACCGCGCTCCC the figure was 6280; with CATCAAGTATTTCCTCACGCAAGCAACCGCATCCAT, 634; with AGGCGCCGGAAAAACTACATCTCCCACAATCCTCGG, 396.
The same measure, in the same setting: with TGCAATCAGGAAGCCTGCCCCTCTAGAACCACAAAA the figure was 1210; with TACAGCTGGAACGTCCTGTGGTTAACATTCTGCTCT, 568.
With GTCCCACGCGACTTCCTGCGGGAAACATGGCGGCAT, the ETS1 binding intensity turned out to be 1820.
As for ATCTTCCGTAGCAGTCAGGTGTTTTGTGGTTTGCAG, the ETS1 binding intensity stood at 1300.
Still for that read-out and setting: the same measure for CCCCACATCCGGGGGCCGGGGCCGGGCTGTGGGCTT: 516.
For AGCCAACAGGAAGCTGCAGAGACTAAACCACAGCAA, the ETS1 binding intensity came to 4930.
Same read-out and setting: with TCTGTTCTTCCTTTTCCTGTGCGGTGTGCCCCAAAC the figure was 722.
On to AATATACGGTGAGGATGTGGGCAAAAAACAAAGAGG, for which the ETS1 binding intensity came to 1270.
Same read-out and setting: the same measure for CCTGCCTTCCGTCTTCCAGGCAGAACCACAGAGAGG: 481; for TGCGCCGGGAGGAAGGGCTCCAAAACCACAGGGCGG: 1400; for ACATTTCCTTTTGGTATTTAAAGTAACCACACAGAA: 668.
Same read-out and setting: the same measure for ACCTGTGTTCTGGCAGGATGTGGTTGACCTCAGCAG: 18700.
Take CGATGCTTCCGGCCTCCTATTGGGTGGTTTCTTGGC: the ETS1 binding intensity worked out at 1050.
As for AATGGGCTTGGTTTCCTGTGGGTTTGTAGCTTTGTA, the ETS1 binding intensity was 685.
With AGCACCCGGAAGTCGGAGCTGCGCACGCACCGCGGG, the ETS1 binding intensity amounted to 1910.
On the same count and under the same terms, the same measure for CCGCTGACATCCGCTTGGCCTGCGGCTTCTTTCTGT: 1030.
On to AGGCCTCGCTTCCTCTCCTGACCACACCCTGCAGCT, for which the ETS1 binding intensity turned out to be 590.
Same read-out and setting: the same measure for AAACTCCCCCACTTCCGCCCACAGCCCTCTGGGCTT: 2120; for GACTCCCTCAGCGGATGCGGGTGCTGCTGCTGCTGC: 1400; for TCTTGAGGGTCAGGATGTGGTGAGGCCAGAGAAGGC: 2120.
In the case of CTCACTTCCCCGGCAGCTCCCTCGCCCCGACCGCAG, the ETS1 binding intensity came out at 479.
The same measure, in the same setting: with TGGCTGCCACTGAGAGGATGTGGTGACAGAGGTGGG the figure was 4350; with CCGCGCACCCGGAACTACCTCCCGACCCGCATCCCC, 592.
For TCAGAACCAGGAAACTGAAGGCGGTTACTCCACATA, the ETS1 binding intensity was found to be 663.
Same read-out and setting: with ATCATCTAGGAGACAGGATGTGGTTAGGGTGTTAAA the figure was 59800; with TTTTTAAGGTCAGGATGTGGGCACATCTAAGGGGCA, 1730; with GCACTTCCGGAGCCGGGCGTCTACAGACCGCGGCCA, 1050.
For the sequence GCCCCAGCCCCCGGATGTGGTGACAGAATCGATACT, the ETS1 binding intensity was 6050.
On the same count and under the same terms, with GGCCGTTCTTCCGCCTGCAGGGTGGTCAGCGGAGGT the figure was 446.

The target in another assay is RUNX1 (UniProt Q01196). Put plainly: RUNX1 binding intensity (PBM fluorescence) in presence of ETS1, normalised to RUNX1-only experiment (arbitrary fluorescence units); higher = stronger binding. The following applies: RUNX1 concentration 2 nM; ETS1 concentration 25 nM. On the procedure: as §1
Sequence of RUNX1 (Q01196 whole entry): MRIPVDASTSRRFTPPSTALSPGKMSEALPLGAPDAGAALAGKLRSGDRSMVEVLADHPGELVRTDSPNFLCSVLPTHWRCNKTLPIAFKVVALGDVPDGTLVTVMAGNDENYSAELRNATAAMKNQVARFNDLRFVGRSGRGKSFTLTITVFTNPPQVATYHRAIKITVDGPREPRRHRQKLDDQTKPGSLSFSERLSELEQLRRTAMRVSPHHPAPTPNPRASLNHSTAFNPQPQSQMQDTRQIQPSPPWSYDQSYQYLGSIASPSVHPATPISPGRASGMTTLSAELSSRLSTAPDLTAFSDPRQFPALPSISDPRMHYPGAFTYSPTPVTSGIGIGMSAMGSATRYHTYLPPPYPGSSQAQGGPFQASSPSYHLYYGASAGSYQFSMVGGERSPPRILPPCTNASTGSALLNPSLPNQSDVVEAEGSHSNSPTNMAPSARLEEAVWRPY
Take CCCCCACATCCTGTTTGGTTTGTGGGACACCTCAAC: the RUNX1 binding intensity was found to be 4080.
Same read-out and setting: with TGCGCCGCGGAACCCGGAAGTGGTCACGGAGCTCGG the figure was 3970.
Same read-out and setting: with CCACCCACTTCCTGCCCTAGCTAGTGTGGTATTTTT the figure was 7970; with GCCTGCACCCTAGTTCCGGTGTGGGTGGAGGGGCCG, 4850; with ACTTACAAAGGAAGTGACAGAACCACAGAAAAGACC, 1240.
Still for that read-out and setting: with GGAGGGGCTGGCCGGAAGTGAACCGCAGAGCACGCT the figure was 2980; with GAAGTGAGGTCAGGATGTGGTGGGTGACCCCTGAAA, 1090.
Regarding CCAGAGGGCGGAAGTGGGAGCTGCGACCGCGCTCCC, the RUNX1 binding intensity is 1880.
On the same count and under the same terms, the same measure for CATCAAGTATTTCCTCACGCAAGCAACCGCATCCAT: 1380; for AGGCGCCGGAAAAACTACATCTCCCACAATCCTCGG: 913.
The same measure, in the same setting: the same measure for TGCAATCAGGAAGCCTGCCCCTCTAGAACCACAAAA: 892; for TACAGCTGGAACGTCCTGTGGTTAACATTCTGCTCT: 1970.
Same read-out and setting: with GTCCCACGCGACTTCCTGCGGGAAACATGGCGGCAT the figure was 2170.
Take ATCTTCCGTAGCAGTCAGGTGTTTTGTGGTTTGCAG: the RUNX1 binding intensity is 2670.
For the sequence CCCCACATCCGGGGGCCGGGGCCGGGCTGTGGGCTT, the RUNX1 binding intensity stood at 2140.
Still for that read-out and setting: the same measure for AGCCAACAGGAAGCTGCAGAGACTAAACCACAGCAA: 1390.
As to TCTGTTCTTCCTTTTCCTGTGCGGTGTGCCCCAAAC, the RUNX1 binding intensity amounted to 2810.
On the same count and under the same terms, with AATATACGGTGAGGATGTGGGCAAAAAACAAAGAGG the figure was 965.
Same read-out and setting: with CCTGCCTTCCGTCTTCCAGGCAGAACCACAGAGAGG the figure was 1230.
Same read-out and setting: with TGCGCCGGGAGGAAGGGCTCCAAAACCACAGGGCGG the figure was 927; with ACATTTCCTTTTGGTATTTAAAGTAACCACACAGAA, 2120.
For the sequence ACCTGTGTTCTGGCAGGATGTGGTTGACCTCAGCAG, the RUNX1 binding intensity is 2700.
On the same count and under the same terms, the same measure for CGATGCTTCCGGCCTCCTATTGGGTGGTTTCTTGGC: 2040; for AATGGGCTTGGTTTCCTGTGGGTTTGTAGCTTTGTA: 2120.
On the same count and under the same terms, the same measure for AGCACCCGGAAGTCGGAGCTGCGCACGCACCGCGGG: 1210.
On the same count and under the same terms, the same measure for CCGCTGACATCCGCTTGGCCTGCGGCTTCTTTCTGT: 2740; for AGGCCTCGCTTCCTCTCCTGACCACACCCTGCAGCT: 1800; for AAACTCCCCCACTTCCGCCCACAGCCCTCTGGGCTT: 3490.
Regarding GACTCCCTCAGCGGATGCGGGTGCTGCTGCTGCTGC, the RUNX1 binding intensity turned out to be 1250.
Still for that read-out and setting: with TCTTGAGGGTCAGGATGTGGTGAGGCCAGAGAAGGC the figure was 1420; with CTCACTTCCCCGGCAGCTCCCTCGCCCCGACCGCAG, 2740.
Same read-out and setting: the same measure for TGGCTGCCACTGAGAGGATGTGGTGACAGAGGTGGG: 886; for CCGCGCACCCGGAACTACCTCCCGACCCGCATCCCC: 1440; for TCAGAACCAGGAAACTGAAGGCGGTTACTCCACATA: 875.
Still for that read-out and setting: with ATCATCTAGGAGACAGGATGTGGTTAGGGTGTTAAA the figure was 7840; with TTTTTAAGGTCAGGATGTGGGCACATCTAAGGGGCA, 1370.
In the case of GCACTTCCGGAGCCGGGCGTCTACAGACCGCGGCCA, the RUNX1 binding intensity was 2190.
As to GCCCCAGCCCCCGGATGTGGTGACAGAATCGATACT, the RUNX1 binding intensity amounted to 4060.
For the sequence GGCCGTTCTTCCGCCTGCAGGGTGGTCAGCGGAGGT, the RUNX1 binding intensity stood at 1010.

The values are drawn from the supplement of paper PMC10681739.
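For RUNX1 binding intensity (PBM fluorescence) in presence of ETS1, normalised to RUNX1-only experiment in this document: Full-length recombinant human ETS1 or RUNX1 bound to double-stranded 36-bp genomic probes on microarrays, detected by protein-specific primary antibody and Alexa488 secondary, spot fluorescence as median of four replicate spots.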
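For RUNX1 binding intensity (PBM fluorescence), RUNX1 alone in this document: Full-length recombinant human RUNX1 bound to double-stranded 36-bp genomic probes on a high-density microarray, scored as Alexa488 fluorescence per spot via anti-RUNX1 antibody, median of four replicate spots.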
